# Experimental data: paper PMC7862700, “An all-to-all approach to the identification of sequence-specific readers for epigenetic DNA modifications on cytosine”
# How the values were obtained:
# Assay in all cases: DAPPL (digital affinity profiling via proximity ligation, sequencing); 10 mM Tris-HCl pH 7.5, 50 mM NaCl, 1 mM DTT, 4% glycerol, room temperature, 30 min; GST-TFs on glutathione beads, 16-mer random dsDNA library, 0.1% formaldehyde crosslink after washing; high values mean tight binding
# Conditions in all cases: protein: recombinant; tags: N-terminal GST; dsDNA, one strand shown
# FEV = target: T1, FEV (Homo sapiens, UniProt Q99581 1-238)
# T1 sequence: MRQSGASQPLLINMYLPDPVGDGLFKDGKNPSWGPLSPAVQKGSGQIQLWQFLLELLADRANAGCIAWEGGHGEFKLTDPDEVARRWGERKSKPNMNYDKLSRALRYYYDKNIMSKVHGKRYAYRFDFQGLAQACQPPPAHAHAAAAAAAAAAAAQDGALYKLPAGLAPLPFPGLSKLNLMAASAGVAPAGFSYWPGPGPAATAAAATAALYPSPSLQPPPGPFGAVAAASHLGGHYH
# Procedure, shortened: (§1)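 Sequencing on an Illumina NextSeq500 followed washing, crosslinking with 0.1% formaldehyde, proximity ligation (BsaI/T4 ligase, 1 h, 37 °C) and PCR amplification of pools that had been incubated for 30 min at room temperature with 200 nmole of a random double-stranded 16-mer DNA library in Tris/NaCl/DTT/glycerol buffer. Each pool held DNA-barcoded human transcription factors, expressed in yeast as GST fusions and captured on glutathione beads, plus a tag-only sample. Binding signal is a hexamer's read frequency for a factor divided by its frequency in the tag-only sample.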
# ETV5 = ETV5 (Homo sapiens, UniProt P41161 1-510)
# ETV5, sequence (P41161 whole entry): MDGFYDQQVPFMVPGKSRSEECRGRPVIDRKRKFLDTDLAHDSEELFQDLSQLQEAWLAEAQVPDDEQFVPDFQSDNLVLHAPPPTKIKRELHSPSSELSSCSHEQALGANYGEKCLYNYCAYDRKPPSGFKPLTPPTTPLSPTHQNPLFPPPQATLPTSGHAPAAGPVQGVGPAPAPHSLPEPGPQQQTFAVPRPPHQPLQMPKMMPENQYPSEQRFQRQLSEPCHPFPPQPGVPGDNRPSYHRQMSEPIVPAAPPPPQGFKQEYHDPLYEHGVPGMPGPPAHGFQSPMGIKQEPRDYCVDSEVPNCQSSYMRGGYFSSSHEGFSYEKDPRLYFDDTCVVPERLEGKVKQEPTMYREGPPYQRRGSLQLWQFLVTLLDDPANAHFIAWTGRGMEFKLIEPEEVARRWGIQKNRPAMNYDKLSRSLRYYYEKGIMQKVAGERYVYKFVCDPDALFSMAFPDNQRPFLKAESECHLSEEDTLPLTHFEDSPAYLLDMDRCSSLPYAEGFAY
# Procedure, shortened: as §1
# SPIC = target: T2, SPIC (Homo sapiens, UniProt Q8N5J4 1-248)
# T2 sequence: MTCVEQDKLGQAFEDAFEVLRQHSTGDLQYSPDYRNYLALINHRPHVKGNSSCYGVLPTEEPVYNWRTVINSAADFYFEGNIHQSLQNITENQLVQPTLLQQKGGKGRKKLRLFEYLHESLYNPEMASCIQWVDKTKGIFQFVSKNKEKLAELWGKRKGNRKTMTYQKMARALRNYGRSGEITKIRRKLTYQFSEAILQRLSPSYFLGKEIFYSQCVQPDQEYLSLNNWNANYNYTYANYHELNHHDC
# Procedure, shortened: as §1
# ELF4 = ELF4 (Homo sapiens, UniProt Q99607 1-663)
# ELF4, sequence (Q99607 whole entry): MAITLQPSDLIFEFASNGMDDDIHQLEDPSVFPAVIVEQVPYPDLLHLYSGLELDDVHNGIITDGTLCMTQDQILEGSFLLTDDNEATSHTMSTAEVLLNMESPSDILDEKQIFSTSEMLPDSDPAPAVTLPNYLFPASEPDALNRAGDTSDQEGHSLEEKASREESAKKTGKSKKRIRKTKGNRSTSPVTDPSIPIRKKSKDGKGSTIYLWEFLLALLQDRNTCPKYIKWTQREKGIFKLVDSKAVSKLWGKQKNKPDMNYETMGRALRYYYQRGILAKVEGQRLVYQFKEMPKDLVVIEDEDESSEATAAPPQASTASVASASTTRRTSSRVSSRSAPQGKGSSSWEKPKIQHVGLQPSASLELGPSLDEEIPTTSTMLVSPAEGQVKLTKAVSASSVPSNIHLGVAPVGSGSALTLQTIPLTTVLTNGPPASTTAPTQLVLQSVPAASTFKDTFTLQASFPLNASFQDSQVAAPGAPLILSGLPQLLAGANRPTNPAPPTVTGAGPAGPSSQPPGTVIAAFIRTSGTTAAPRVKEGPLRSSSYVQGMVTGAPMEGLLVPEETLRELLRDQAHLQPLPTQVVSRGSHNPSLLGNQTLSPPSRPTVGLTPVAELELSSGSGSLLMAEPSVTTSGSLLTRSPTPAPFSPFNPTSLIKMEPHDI
# Procedure, shortened: as §1
# ELK4 = target: T3, ELK4 (Homo sapiens, UniProt P28324-2 1-405)
# T3 sequence: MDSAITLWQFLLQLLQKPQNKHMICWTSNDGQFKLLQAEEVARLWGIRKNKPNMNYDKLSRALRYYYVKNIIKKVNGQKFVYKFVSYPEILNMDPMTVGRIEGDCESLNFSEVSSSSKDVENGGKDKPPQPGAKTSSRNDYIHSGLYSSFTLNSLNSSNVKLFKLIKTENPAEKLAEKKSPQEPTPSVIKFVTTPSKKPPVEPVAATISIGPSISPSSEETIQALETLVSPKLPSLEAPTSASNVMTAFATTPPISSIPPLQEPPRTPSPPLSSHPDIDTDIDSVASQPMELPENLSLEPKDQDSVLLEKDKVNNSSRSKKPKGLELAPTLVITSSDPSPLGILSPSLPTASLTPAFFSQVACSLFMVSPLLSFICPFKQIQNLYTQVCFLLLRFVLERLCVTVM
# Procedure, shortened: as §1
# ETV2 = target: T4, ETV2 (Homo sapiens, UniProt O00321 1-342)
# T4 sequence: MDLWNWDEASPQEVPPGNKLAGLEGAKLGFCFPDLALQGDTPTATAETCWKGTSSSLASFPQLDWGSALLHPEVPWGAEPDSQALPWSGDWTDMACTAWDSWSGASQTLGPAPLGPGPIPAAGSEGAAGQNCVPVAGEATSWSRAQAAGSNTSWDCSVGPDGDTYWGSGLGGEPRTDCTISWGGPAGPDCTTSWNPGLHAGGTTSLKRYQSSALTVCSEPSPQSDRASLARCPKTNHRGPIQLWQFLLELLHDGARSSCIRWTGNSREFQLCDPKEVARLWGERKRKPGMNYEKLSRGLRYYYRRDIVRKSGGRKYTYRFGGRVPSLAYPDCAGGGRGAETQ
# Procedure, shortened: as §1
# ELF3 = target: T5, ELF3 (Homo sapiens, UniProt P78545 1-371)
# T5 sequence: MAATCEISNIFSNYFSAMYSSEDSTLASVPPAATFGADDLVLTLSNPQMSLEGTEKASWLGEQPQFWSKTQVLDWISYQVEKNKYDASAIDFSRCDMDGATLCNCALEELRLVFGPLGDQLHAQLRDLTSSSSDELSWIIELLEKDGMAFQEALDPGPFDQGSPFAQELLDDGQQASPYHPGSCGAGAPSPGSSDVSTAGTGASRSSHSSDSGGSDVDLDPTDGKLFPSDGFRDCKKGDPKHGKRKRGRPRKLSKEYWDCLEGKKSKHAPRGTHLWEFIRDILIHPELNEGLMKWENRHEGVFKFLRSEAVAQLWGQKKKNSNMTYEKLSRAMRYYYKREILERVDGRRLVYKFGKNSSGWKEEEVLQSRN
# Procedure, shortened: as §1
# CRX = CRX (Homo sapiens, UniProt O43186 1-299)
# CRX, sequence (O43186 whole entry): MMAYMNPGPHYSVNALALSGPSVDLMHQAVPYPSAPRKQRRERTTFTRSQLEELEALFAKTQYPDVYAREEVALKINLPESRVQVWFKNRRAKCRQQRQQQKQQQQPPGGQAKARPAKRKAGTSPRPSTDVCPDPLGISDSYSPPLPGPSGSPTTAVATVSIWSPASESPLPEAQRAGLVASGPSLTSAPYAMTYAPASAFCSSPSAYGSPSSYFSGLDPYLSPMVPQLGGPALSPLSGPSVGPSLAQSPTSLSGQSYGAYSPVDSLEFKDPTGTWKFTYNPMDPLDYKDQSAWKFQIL
# Procedure, shortened: as §1
# ETV1 = ETV1 (Homo sapiens, UniProt P50549 1-477)
# ETV1, sequence (P50549 whole entry): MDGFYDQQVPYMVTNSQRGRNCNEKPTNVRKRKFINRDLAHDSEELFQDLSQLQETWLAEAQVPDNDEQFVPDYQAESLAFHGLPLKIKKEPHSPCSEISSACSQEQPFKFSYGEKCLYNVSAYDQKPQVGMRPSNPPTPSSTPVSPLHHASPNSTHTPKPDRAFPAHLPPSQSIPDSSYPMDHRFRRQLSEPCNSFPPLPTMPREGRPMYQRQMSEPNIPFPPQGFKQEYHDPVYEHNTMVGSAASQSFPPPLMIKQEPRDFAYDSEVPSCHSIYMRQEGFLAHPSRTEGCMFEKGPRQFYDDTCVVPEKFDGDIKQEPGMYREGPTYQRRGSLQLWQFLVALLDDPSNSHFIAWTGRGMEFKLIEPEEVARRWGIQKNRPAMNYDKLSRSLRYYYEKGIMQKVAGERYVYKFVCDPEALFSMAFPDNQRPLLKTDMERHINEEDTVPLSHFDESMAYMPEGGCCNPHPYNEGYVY
# Procedure, shortened: as §1
# ERF = target: T6, ERF (Homo sapiens, UniProt P50548 1-548)
# T6 sequence: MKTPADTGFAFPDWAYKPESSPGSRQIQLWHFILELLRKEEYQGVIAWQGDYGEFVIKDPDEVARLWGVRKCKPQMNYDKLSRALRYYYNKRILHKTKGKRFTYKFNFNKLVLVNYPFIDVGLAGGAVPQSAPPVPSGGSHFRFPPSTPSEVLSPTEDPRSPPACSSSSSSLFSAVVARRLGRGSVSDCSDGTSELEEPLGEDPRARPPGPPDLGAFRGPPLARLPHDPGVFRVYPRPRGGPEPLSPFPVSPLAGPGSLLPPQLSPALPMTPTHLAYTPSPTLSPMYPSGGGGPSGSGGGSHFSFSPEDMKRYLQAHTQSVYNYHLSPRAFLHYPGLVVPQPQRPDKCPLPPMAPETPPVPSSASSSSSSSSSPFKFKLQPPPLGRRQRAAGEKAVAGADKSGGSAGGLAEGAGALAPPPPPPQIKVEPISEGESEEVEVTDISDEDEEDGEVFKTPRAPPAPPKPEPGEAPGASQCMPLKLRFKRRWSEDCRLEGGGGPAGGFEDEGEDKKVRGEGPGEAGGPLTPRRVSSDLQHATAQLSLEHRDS
# Procedure, shortened: as §1
# ETV3L = target: T7, ETV3L (Homo sapiens, UniProt Q6ZN32 1-361)
# T7 sequence: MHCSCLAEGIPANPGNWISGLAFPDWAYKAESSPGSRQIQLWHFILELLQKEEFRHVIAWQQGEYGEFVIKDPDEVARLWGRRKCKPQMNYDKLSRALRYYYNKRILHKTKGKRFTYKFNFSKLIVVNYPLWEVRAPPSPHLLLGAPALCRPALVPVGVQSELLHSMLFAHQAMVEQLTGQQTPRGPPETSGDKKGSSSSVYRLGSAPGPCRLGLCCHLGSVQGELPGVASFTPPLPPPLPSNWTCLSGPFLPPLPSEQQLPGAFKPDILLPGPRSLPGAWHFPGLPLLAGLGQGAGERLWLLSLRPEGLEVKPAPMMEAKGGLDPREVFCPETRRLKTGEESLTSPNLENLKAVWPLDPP
# Procedure, shortened: as §1
# ETS2 = target: T8, ETS2 (Homo sapiens, UniProt P15036 1-469)
# T8 sequence: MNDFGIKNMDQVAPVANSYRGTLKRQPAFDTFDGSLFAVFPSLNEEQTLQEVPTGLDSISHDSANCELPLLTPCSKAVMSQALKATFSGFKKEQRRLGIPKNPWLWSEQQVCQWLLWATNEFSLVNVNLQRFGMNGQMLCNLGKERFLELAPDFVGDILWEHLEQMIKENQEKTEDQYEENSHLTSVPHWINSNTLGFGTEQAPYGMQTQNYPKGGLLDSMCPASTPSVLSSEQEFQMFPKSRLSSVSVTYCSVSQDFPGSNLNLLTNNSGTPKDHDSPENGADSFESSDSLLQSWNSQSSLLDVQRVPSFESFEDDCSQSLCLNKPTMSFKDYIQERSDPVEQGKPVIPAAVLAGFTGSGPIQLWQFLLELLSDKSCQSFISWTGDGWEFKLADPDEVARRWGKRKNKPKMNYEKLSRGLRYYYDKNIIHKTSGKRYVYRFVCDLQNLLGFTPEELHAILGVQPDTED
# Procedure, shortened: as §1
# SPDEF = target: T9, SPDEF (Homo sapiens, UniProt O95238 1-335)
# T9 sequence: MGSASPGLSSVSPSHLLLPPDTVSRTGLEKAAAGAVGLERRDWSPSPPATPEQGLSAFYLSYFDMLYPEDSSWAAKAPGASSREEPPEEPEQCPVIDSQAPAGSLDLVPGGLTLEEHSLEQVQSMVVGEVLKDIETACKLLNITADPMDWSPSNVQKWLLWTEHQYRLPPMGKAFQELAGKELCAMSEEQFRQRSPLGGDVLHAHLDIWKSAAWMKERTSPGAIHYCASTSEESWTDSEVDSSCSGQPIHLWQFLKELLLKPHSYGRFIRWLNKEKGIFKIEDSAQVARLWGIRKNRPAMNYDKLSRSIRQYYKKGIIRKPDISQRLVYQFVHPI
# Procedure, shortened: as §1
# ETV7 = target: T10, ETV7 (Homo sapiens, UniProt Q9Y603 1-341)
# T10 sequence: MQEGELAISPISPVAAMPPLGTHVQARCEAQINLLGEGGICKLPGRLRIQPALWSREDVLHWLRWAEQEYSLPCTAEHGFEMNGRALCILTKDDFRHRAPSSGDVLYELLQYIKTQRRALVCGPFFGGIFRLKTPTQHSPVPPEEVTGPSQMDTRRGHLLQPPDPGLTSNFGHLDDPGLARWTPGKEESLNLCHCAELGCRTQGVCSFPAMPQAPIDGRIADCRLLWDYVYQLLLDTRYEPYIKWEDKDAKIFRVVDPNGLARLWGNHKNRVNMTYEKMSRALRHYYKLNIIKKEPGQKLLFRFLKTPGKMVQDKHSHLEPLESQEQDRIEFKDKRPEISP
# Procedure, shortened: as §1
# ELF5 = target: T11, ELF5 (Homo sapiens, UniProt Q9UKW6-2 1-255)
# T11 sequence: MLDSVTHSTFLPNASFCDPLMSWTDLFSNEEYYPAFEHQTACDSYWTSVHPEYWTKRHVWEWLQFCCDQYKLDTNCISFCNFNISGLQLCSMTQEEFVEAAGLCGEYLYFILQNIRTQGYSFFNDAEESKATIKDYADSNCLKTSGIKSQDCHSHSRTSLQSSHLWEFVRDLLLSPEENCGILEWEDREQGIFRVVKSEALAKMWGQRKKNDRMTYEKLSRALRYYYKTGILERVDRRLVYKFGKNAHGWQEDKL
# Procedure, shortened: as §1
# ETV3 = target: T12, ETV3 (Homo sapiens, UniProt P41162-2 1-143)
# T12 sequence: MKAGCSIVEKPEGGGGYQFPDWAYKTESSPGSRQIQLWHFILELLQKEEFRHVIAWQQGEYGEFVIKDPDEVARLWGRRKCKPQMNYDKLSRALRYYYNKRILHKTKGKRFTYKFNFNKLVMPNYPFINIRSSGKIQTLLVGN
# Procedure, shortened: as §1
# ETV6 = ETV6 (Homo sapiens, UniProt P41212 1-452)
# ETV6, sequence (P41212 whole entry): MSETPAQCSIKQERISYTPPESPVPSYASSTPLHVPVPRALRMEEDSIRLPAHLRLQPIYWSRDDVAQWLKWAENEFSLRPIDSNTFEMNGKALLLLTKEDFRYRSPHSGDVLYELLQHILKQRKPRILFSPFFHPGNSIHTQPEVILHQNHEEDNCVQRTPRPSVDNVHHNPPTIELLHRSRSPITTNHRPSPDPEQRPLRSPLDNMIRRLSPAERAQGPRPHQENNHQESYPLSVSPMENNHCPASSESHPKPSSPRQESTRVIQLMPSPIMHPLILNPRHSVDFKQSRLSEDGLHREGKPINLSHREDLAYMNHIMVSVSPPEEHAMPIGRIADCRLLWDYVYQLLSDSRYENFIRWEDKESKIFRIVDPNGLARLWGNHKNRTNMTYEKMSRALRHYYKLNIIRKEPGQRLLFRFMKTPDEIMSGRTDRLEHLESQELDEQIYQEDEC
# Procedure, shortened: as §1
Sequence,binding signal (FEV),binding signal (ETV5),binding signal (SPIC),binding signal (ELF4),binding signal (ELK4),binding signal (ETV2),binding signal (ELF3),binding signal (CRX),binding signal (ETV1),binding signal (ERF),binding signal (ETV3L),binding signal (ETS2),binding signal (SPDEF),binding signal (ETV7),binding signal (ELF5),binding signal (ETV3),binding signal (ETV6)
CCATCA,"1.13 fold enrichment (6-mer frequency, TF over GST control)","1.23 fold enrichment (6-mer frequency, TF over GST control)","1.09 fold enrichment (6-mer frequency, TF over GST control)","1.2 fold enrichment (6-mer frequency, TF over GST control)","1.24 fold enrichment (6-mer frequency, TF over GST control)","1.11 fold enrichment (6-mer frequency, TF over GST control)","1.28 fold enrichment (6-mer frequency, TF over GST control)","1.04 fold enrichment (6-mer frequency, TF over GST control)","1.13 fold enrichment (6-mer frequency, TF over GST control)","1.29 fold enrichment (6-mer frequency, TF over GST control)","1.19 fold enrichment (6-mer frequency, TF over GST control)","1.17 fold enrichment (6-mer frequency, TF over GST control)","1.12 fold enrichment (6-mer frequency, TF over GST control)","1.25 fold enrichment (6-mer frequency, TF over GST control)","1.12 fold enrichment (6-mer frequency, TF over GST control)","1.12 fold enrichment (6-mer frequency, TF over GST control)","1.05 fold enrichment (6-mer frequency, TF over GST control)"
CGCTCA,"1.13 fold enrichment (6-mer frequency, TF over GST control)","1.19 fold enrichment (6-mer frequency, TF over GST control)","1.06 fold enrichment (6-mer frequency, TF over GST control)","1.24 fold enrichment (6-mer frequency, TF over GST control)","1.32 fold enrichment (6-mer frequency, TF over GST control)","1.26 fold enrichment (6-mer frequency, TF over GST control)","1.16 fold enrichment (6-mer frequency, TF over GST control)","1.2 fold enrichment (6-mer frequency, TF over GST control)","1.13 fold enrichment (6-mer frequency, TF over GST control)","1.2 fold enrichment (6-mer frequency, TF over GST control)","1.24 fold enrichment (6-mer frequency, TF over GST control)","1.14 fold enrichment (6-mer frequency, TF over GST control)","1.05 fold enrichment (6-mer frequency, TF over GST control)","1.09 fold enrichment (6-mer frequency, TF over GST control)","1.16 fold enrichment (6-mer frequency, TF over GST control)","1.07 fold enrichment (6-mer frequency, TF over GST control)","1.09 fold enrichment (6-mer frequency, TF over GST control)"
TACCCA,"1.03 fold enrichment (6-mer frequency, TF over GST control)","1.11 fold enrichment (6-mer frequency, TF over GST control)","1.08 fold enrichment (6-mer frequency, TF over GST control)","1.08 fold enrichment (6-mer frequency, TF over GST control)","1.02 fold enrichment (6-mer frequency, TF over GST control)","1.12 fold enrichment (6-mer frequency, TF over GST control)","1.18 fold enrichment (6-mer frequency, TF over GST control)","1.08 fold enrichment (6-mer frequency, TF over GST control)","1.03 fold enrichment (6-mer frequency, TF over GST control)","1.18 fold enrichment (6-mer frequency, TF over GST control)","1.06 fold enrichment (6-mer frequency, TF over GST control)","1.17 fold enrichment (6-mer frequency, TF over GST control)","1.09 fold enrichment (6-mer frequency, TF over GST control)","1.07 fold enrichment (6-mer frequency, TF over GST control)","1.09 fold enrichment (6-mer frequency, TF over GST control)","1.06 fold enrichment (6-mer frequency, TF over GST control)","1 fold enrichment (6-mer frequency, TF over GST control)"
